The list is not random: actives were taken first. Their share in the collection is about 3.5%.
mHTT CaM bind: mutant huntingtin-calmodulin interaction inhibitors – biochemical, AlphaScreen, primary screen. P42858. AlphaScreen His-mHTT/GST-CaM binding, luminescence. inhibition, % at 15 µM. hit rate 3.6% among 190,000. AID 1671202, 2021;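 note: 0% = both proteins with DMSO and 100% = one protein alone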
Pf apPOL block: Pf-apPOL inhibitors, biochemical, fluorescence; Recombinant Pf-apPOL, molecular beacon fluorescence, 1.5 h; inhibition, % at 10 µM; hit rate 0.25% among 210,000; Plasmodium falciparum apicoplast DNA polymerase (apPOL)
Active calls of the source: *; i = inactive; x = no result given; + = active, no number; ! = not active in a repeat. Cut-off read from the data, not from the text of the source: active = inhibition above about 50%; inactive = the rest.

SMILES	mHTT CaM bind	Pf apPOL block
CCOc1ccccc1CN1CCC(C(=O)NC(C)c2ccccc2)CC1 (centres undefined)	-1	0
COc1ccc(C(=O)N2CCC(c3cc(N)on3)CC2)cc1	1	1
CS(=O)(=O)N1CCN(c2ccc([N+](=O)[O-])c(NCc3ccc(Cl)cc3)c2)CC1	56*	-6
Cc1ccc(Cl)cc1N1CCN(C(=O)Cn2c(-c3cnccn3)nc3ccccc32)CC1	4	-1
NC(=O)Cn1nc2c3c(cccc3c1=O)-c1ccccc1-2	1	61*!
O=C(CSc1nc(=O)[nH]c2c1CCC2)c1ccc(Cl)cc1	36	76*
CCN(CC)C1=C(n2nnc3ccccc32)C(=O)c2ccccc2C1=O	27	-6
O=C1NN(c2ccccc2)C(=O)/C1=C/c1cccc(Br)c1	54*	-3
CNC(=O)N1CCCC(c2cccc(C(=O)N3CCN(c4cccc(Cl)c4)CC3)c2)C1 (centres undefined)	98*	-7
COc1ccc(C2C3=C(CCCC3=O)Nc3nc(-c4ccccc4)nn32)cc1OC (centres undefined)	76*	0
c1ccc2ncc(-c3ccc4ccccc4n3)cc2c1	-12	0
COc1ccccc1-n1cnc2cc(NC(=O)c3cc(OC)c(OC)c(OC)c3)ccc21	21	-2
COc1cccc(-c2n[nH]c(CC(C)C)c2NC(C)=O)c1	-8	3
COc1ccc(Cl)cc1NC(=O)N1CCC(COCc2ccccc2)CC1	-29	-8
CC(=O)Nc1ccc(C(=O)NCc2cccc(F)c2)c(N2CCOCC2)c1	-3	-3
O=C1Nc2ccccc2/C1=N\N1CCN(C2c3ccccc3-c3ccccc32)CC1	+	x
c1ccc2c3c([nH]c2c1)-c1nonc1CC3	0	93*!
COc1ccc(-c2noc(-c3cccc([N+](=O)[O-])c3)n2)cc1	5	4
C=CCN1C(=O)C(O)(CC(=O)c2ccc3c(c2)CCCC3)c2ccccc21 (centres undefined)	57*	2
CC(=O)Nc1ccc(SC[C@H](CC(C)C)N2CCN(CCc3ccccc3)CCC2=O)cc1	50	-4
Cc1cc(C)nc(Nc2nc(C(=O)NCCn3nc(-c4ccco4)ccc3=O)cs2)n1	62*	35
C(=Nc1n[nH]c(N=Cc2ccccc2)n1)c1ccccc1	-2	-9
CCOc1ccc(/C=C2\C(=O)NN(c3cccc(Br)c3)C2=O)cc1OCC	5	-2
N#Cc1c(-c2ccccc2)cc(-c2ccco2)c(C#N)c1N	55*	9
CN(C)c1ccc(C=C2c3cc([N+](=O)[O-])cc([N+](=O)[O-])c3-c3c2cc([N+](=O)[O-])cc3[N+](=O)[O-])cc1	44	-1
SMILES	mHTT CaM bind	Pf apPOL block
COc1ccc(N2C=C(C#N)S(=O)(=O)c3ccc(Cl)cc32)c(C)c1	-6	-4
COc1cc(C(=O)O/N=C2\C=CC(=O)C=C2C)cc(OC)c1OC	i	0
C=C(C)COc1ccc2c(c1)OC(=Cc1cccc(C)c1)C2=O	-4	6
O=C(Nc1cccc(C(F)(F)F)c1)N1CCN(c2c(Cl)cncc2Cl)CC1	x	2
CN(C)c1ccc(C(O)c2nc3ccccc3n2Cc2ccccc2)cc1 (centres undefined)	50*	-7
COc1ccc(-c2n[nH]c3c2C(c2ccc(OC)cc2)N(c2ccccc2)C3=O)cc1 (centres undefined)	43	-2
COc1ccc(OC)c(N2C(=O)CC(Sc3nc4ccccc4s3)C2=O)c1 (centres undefined)	51*!	-2
Cc1ccc(N=Cc2cc3c(cc2[N+](=O)[O-])OCO3)c(C)c1	76*	2
Cc1noc(-c2cccs2)c1C(=O)NCCc1ccc(F)cc1	-9	-7
O=[N+]([O-])c1ccc2oc3c(c2c1)CCCC3	-4	-3
Oc1c(C(Nc2cccc(C(F)(F)F)c2)c2cccnc2)ccc2cccnc12 (centres undefined)	99*	-4
O=C(c1nnc(N2CCN(c3ccccc3F)CC2)c2ccccc12)N1CCCC1	14	-1
CCOc1ccccc1NC(=O)c1c(NC(=O)CN2CCOCC2)sc2c1CCC2	-4	0
NC(=S)NN=Cc1ccccc1O	85*	39
COc1cccc(CNC(=O)N2CCCC(C)(C(=O)NCc3ccc(F)cc3)C2)c1 (centres undefined)	-5	-3
C1=CC2CC1CC2CN1CCN(C2CC3CCC2C3)CC1 (centres undefined)	-3	x
CSc1cccc(NC(=O)c2cncc(Br)c2)c1	-8	-2
O=C1/C(=C/c2ccsc2)CS/C1=C\c1ccsc1	63*	-6
Cc1cc(C2CCCN2C(=O)NCc2ccco2)on1 (centres undefined)	2	2
O=C(c1cnccn1)N1CCCCC1c1nncn1Cc1ccccc1 (centres undefined)	-5	-6
CNC(=O)C1CN(C(=O)c2cc(OC)c(OC)c(OC)c2)CC12CCCC2 (centres undefined)	-8	0
O=C(CN1CCC(c2nc(-c3ccccc3Cl)no2)CC1)Nc1ccccc1Cl	-15	-6
CCc1[nH]c2ccccc2c1C	50*	-11
Cc1ccc(-c2csc(Nc3ccc(F)cc3)n2)cc1C	14	-6
Cc1noc(-c2ccccc2Cl)c1C(=O)NCCc1ccc(F)cc1	55*	-1
SMILES	mHTT CaM bind	Pf apPOL block
Cc1ccnc(NC(=O)c2ccc(C(=O)Nc3cc(C)ccn3)cc2)c1	7	4
CC(=O)Nc1ccc(NC2=C(N3CCCCC3)C(=O)c3ccccc3C2=O)cc1	12	-1
CCN(CC)c1ccc(C(NC(=O)C(C)C)c2ccc3cccnc3c2O)cc1 (centres undefined)	100*	6
CCCC1CCC2(CCCN2CCOC(=S)Nc2cccc(Cl)c2)CC1 (centres undefined)	28	-4
O=S(=O)(c1ccccc1)N1CCCCC1c1nncn1CC1CC1 (centres undefined)	-1	-8
Cc1cccc(C2=N/C(=C\c3ccc(I)o3)C(=O)O2)c1	7	2
Cc1nc(-c2ccccc2)sc1C(=O)N1CCC(CC(=O)NC2CCCCC2)CC1	24	-6
COc1cc(C=Nc2ccc(O)c(-c3nc4ccccc4s3)c2)ccc1O	79*	2
COc1ccc(CCNC(=O)C2CCCN(c3ccc(-c4ccco4)nn3)C2)cc1OC (centres undefined)	2	-7
O=C(NCc1ccc(F)cc1)N1CCC(CCOc2cccnc2)CC1	1	-6
C1CCCC(NC2=NCCNC23CCOCC3)CC1	-6	-4
COc1ccc(NC(=O)CN2CCC(C(=O)NCc3cccnc3)CC2)c(OC)c1	1	-3
CN1CCN(C(=O)c2csc(COc3ccc(F)cc3F)n2)CC1	-4	-4
CC(C)(C)c1cc(O)c(C(C)(C)C)cc1O	12	49
CCCOc1ccc(S(=O)(=O)N2CC(C)CC(C)C2)cc1 (centres undefined)	-25	-2
Cc1nc2c(-c3ccc(Cl)cc3)c[nH]n2c(=O)c1Cl	10	-1
CCNC(=O)C1Cc2ccccc2N2CCN(c3ccccc3OC)CC12 (centres undefined)	9	1

Screening data: PubChem BioAssay, University of Kansas High Throughput Screening Laboratory
